Compounds without any hit were thinned out: in the full panel of roughly 83,000, 20% have a hit.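 Assay: single dose, 48 h. Readout: percent growth (0 = no net growth; negative = cell death). Active: <10.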 A number with no mark means an inactive call. The source made the active and inactive calls.
Legend:
Test in all cases: NCI-60 one-dose screen, 48 h (100 = growth as untreated, 0 = no growth, -100 = all killed)
Details in all cases: 10 µM unless noted
HCT-15 colon = test system: HCT-15 colon
HT29 colon = test system: HT29 colon
SNB-75 CNS = test system: SNB-75 CNS
SNB-19 CNS = test system: SNB-19 CNS
U251 CNS = test system: U251 CNS
PC-3 prostate = test system: PC-3 prostate
SK-MEL-5 melanoma = test system: SK-MEL-5 melanoma
UACC-62 melanoma = test system: UACC-62 melanoma
LOX IMVI melanoma = test system: LOX IMVI melanoma
SK-MEL-28 melanoma = test system: SK-MEL-28 melanoma

Compound	growth (HCT-15 colon)	growth (HT29 colon)	growth (SNB-75 CNS)	growth (SNB-19 CNS)	growth (U251 CNS)	growth (PC-3 prostate)	growth (SK-MEL-5 melanoma)	growth (UACC-62 melanoma)	growth (LOX IMVI melanoma)	growth (SK-MEL-28 melanoma)
COc1cc(/C=N\NC(=O)c2ccc3nc(-c4ccc(Br)cc4)[nH]c3c2)cc(OC)c1OC	79.4%	25.3%	57.1%	59.3%	45.1%	46.2%	27.5%	28.1%	35.2%	30.2%
Cc1ccsc1[C@H]1c2[nH]c3ccccc3c2C[C@H]2C(=O)N(CCCCCCC(=O)NO)CC(=O)N12	99.1%	87.3%	51.8%	81.1%	83.8%	78.6%	83.4%	57.9%	-71.9% (active)	73.7%
O=c1nc(Nc2ccc([N+](=O)[O-])cc2O)sc2ccccc12	26.6%	81.7%	-11.7% (active)	28.7%	36.8%	16.5%	21%	15.2%	41.2%	50.8%
C#Cc1nc(/C=C/CCCCCCC(=O)NO)cs1	77%	54.2%	-17.1% (active)	86.1%	63.2%	72.8%	63.2%	45.8%	-84.2% (active)	75.4%
Cc1ccc2c(n1)C(=O)C(Cl)=C(Nc1ccc(C(=O)OC(C)(C)C)cc1)C2=O	-43.9% [9.25 µM] (active)	100% [9.25 µM]	83.8% [9.25 µM]	83.8% [9.25 µM]	83.5% [9.25 µM]	72.1% [9.25 µM]	87.6% [9.25 µM]	87.1% [9.25 µM]	-59.3% [9.25 µM] (active)	82.5% [9.25 µM]
O=S(=O)(NCCCNc1nccc(-c2[nH]c(-c3ccccc3)nc2-c2ccc(F)c(O)c2)n1)c1cccc2ccccc12	39.4%	101%	75.4%	76.5%	50.5%	52.8%	34.1%	26.3%	31.9%	54.3%
O=C(/C=C/c1ccccc1Cl)Nc1ncc(Cc2cc(Cl)ccc2Cl)s1	21.7%	-18% (active)	1.14% (active)	21%	16.6%	39.8%	25.7%	23.2%	35%	55.4%
NS(=O)(=O)c1ccc(CCn2c(-c3ccc(C(=O)O)cc3)nc(-c3ccccc3)c2-c2ccccc2)cc1	94.5%	106%	86.1%	102%	110%	93.5%	99.1%	94.2%	102%	102%
C=C(C)[C@@H]1CC[C@]2(COCCCNCCCN)CC[C@]3(C)[C@H](CC[C@@H]4[C@@]5(C)CC[C@H](O)C(C)(C)[C@@H]5CC[C@]43C)[C@@H]12	-78% (active)	-62.6% (active)	-86.6% (active)	-91% (active)	-73.4% (active)	-74.4% (active)	-63.5% (active)	-89.6% (active)	-80.7% (active)	-92.8% (active)
Brc1cc(-c2cc(-c3ccc4c(c3)OC=CO4)[nH]n2)cs1	51%	90%	83.5%	84.1%	81.3%	97.3%	87.5%	76.9%	80%	94.2%
NC(=O)n1c(=O)n(-c2cccc(C(F)(F)F)c2)c(=O)c2cc(-c3ccc(F)cc3F)ccc21	10.1%	74.8%	-18.3% (active)	11%	6.64% (active)	-11.8% (active)	-59.7% (active)	-6.78% (active)	-28.3% (active)	26.1%
Cc1ccc(C(=O)CSc2nc3ccccc3c(=O)n2C)cc1	94.5%	111%	75.5%	94.9%	94.6%	88.5%	81.4%	70.3%	93%	101%
CC(=C(c1ccc(OCCCN(C)C)cc1)c1ccc(OCCCN(C)C)cc1)c1ccc(Cl)cc1	41.6%	45.7%	75.8%	92.9%	92.1%	87.5%	98.5%	101%	76.6%	99.2%
C#CCOc1cccc(/C(N)=N/C(N)=N/c2nc3ccccc3s2)c1	57.4%	108%	109%	95.5%	84.9%	69.8%	95.3%	92.3%	-1.89% (active)	115%
O=C(CSc1nc2ccccc2c(=O)n1-c1ccccc1)N/N=C/c1ccc(Oc2ccc(Cl)cc2)cc1	60.8%	59.1%	60.1%	33.2%	15.2%	58.7%	71.2%	66.6%	14%	62.4%
CN1CCN(Cc2ccc(NC(=O)c3cncc(C#Cc4cnc5ccc(N6CCOCC6)nn45)c3)cc2C(F)(F)F)CC1	-53.9% (active)	-71.2% (active)	-46.3% (active)	-20.3% (active)	-92.8% (active)	-7.08% (active)	-95.9% (active)	-62.2% (active)	-93.8% (active)	-76.4% (active)
COc1cc(C(=O)c2cc(C(C)=O)c3ccc(C)cn23)cc(OC)c1OC	18.9%	15.6%	6.02% (active)	40%	34%	55.6%	36.7%	17.2%	34.5%	58.1%
Cc1cc(NS(=O)(=O)c2ccc(NC(=O)CSc3nc4ccccc4c(=O)n3-c3ccccc3)cc2)no1	106%	104%	77.3%	94.2%	100%	95%	98.4%	88.6%	94.1%	95.9%
N#Cc1nc(-c2ccccc2)oc1N1CCC(C2(C(F)(F)F)N=N2)CC1	102%	102%	98.7%	102%	97.5%	97%	99.2%	93.4%	97.1%	119%
CCC(=C(c1ccc(OCCN(C)C)cc1)c1ccc(OCCN(C)C)cc1)c1ccc(Cl)cc1	-74.8% (active)	-38.9% (active)	17.7%	-39.8% (active)	-64.5% (active)	-12.1% (active)	-95.8% (active)	-73.6% (active)	-98.1% (active)	-83.3% (active)
NC(N)=NS(=O)(=O)c1ccc(N=Nc2c(N)nn(-c3ccc([N+](=O)[O-])cc3[N+](=O)[O-])c2N)cc1	99.9%	105%	94.7%	99.8%	99.9%	92.8%	99%	95.2%	97.2%	109%
Cc1[nH]c(C(=O)Nc2ccccc2OCc2cccc(C(=O)NCCN)c2)cc1Cl	106%	69.4%	74.4%	85.8%	53.3%	96.5%	99.3%	68.4%	35.6%	37.6%
CCOC(=O)c1cccnc1Nc1ccc(NC(=O)Nc2ccc(Cl)c(C(F)(F)F)c2)cc1	14.4%	36.1%	106%	49.3%	30.1%	7.22% (active)	67.8%	45.4%	22.5%	43.7%
O=c1c2ccccc2cc2n1CCN=C2c1ccccc1	96.6%	104%	94.9%	94.8%	97%	96.5%	99.5%	96%	101%	112%
CC(=O)N1N=C(c2cc3ccccc3oc2=O)CC1c1cn(-c2ccccc2)nc1-c1ccc(C)cc1 (stereo not given)	103%	108%	90.7%	96%	104%	93%	101%	95.2%	95.7%	106%
CC(C)NC(=O)c1cc(-c2ccc(NC(=O)Nc3ccc(F)cc3)cc2)nc2cccnc12	99.5%	104%	101%	99.9%	104%	96.7%	101%	96%	98%	107%

Reference: PubChem BioAssay (NCI)
